Results filed as inconclusive are left out. Where a call stands in place of a potency, no number is given. The source made the active and inactive calls. The call rests on the fitted dose curve; in most records, active means well fitted cell-killing curve with a large enough effect; inconclusive means small, poorly fitted or top-dose-only effect, or effect the other way; inactive means no such curve, though single readings can be large or run the other way.
Legend:
[1] = Quantitative High-Throughput drug screen in 47 multiple myeloma cell lines against the NCATS MIPE library collection: Delta47_JCRB cell viability assay (AID 1918925; further: nearly all actives have a fitted effect of over 45% in size; further: potency means the concentration at half of the fitted maximal effect)
Procedure, shortened: (§1)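 We plated 500 myeloma cells per well, pinned in MIPE 4.0 compounds, and incubated for 48 hours at 37C. ATP was then quantified with CellTiter-Glo, with DMSO and media-only wells defining 100% and 0%.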

[2] = Quantitative High-Throughput drug screen in 47 multiple myeloma cell lines against the NCATS MIPE library collection: EJM_DSMZ cell viability assay (AID 1918926; further: nearly all actives have a fitted effect of over 30% in size; further: potency means the concentration at half of the fitted maximal effect)
Procedure, shortened: as §1

[3] = Quantitative High-Throughput drug screen in 47 multiple myeloma cell lines against the NCATS MIPE library collection: AMO1_DSMZ cell viability assay (AID 1918927; further: nearly all actives have a fitted effect of over 30% in size; further: potency means the concentration at half of the fitted maximal effect)
Procedure, shortened: as §1

[4] = Quantitative High-Throughput drug screen in 47 multiple myeloma cell lines against the NCATS MIPE library collection: ARP1_JJKsccF8 cell viability assay (AID 1918928; further: nearly all actives have a fitted effect of over 40% in size; further: potency means the concentration at half of the fitted maximal effect)
Procedure, shortened: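 500 cells/well; MIPE 4.0 library pinned in; 48 h, 37 °C, 5% CO2; CellTiter-Glo ATP luminescence. Controls: DMSO = 100% viability, medium only = 0%.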

[5] = Quantitative High-Throughput drug screen in 47 multiple myeloma cell lines against the NCATS MIPE library collection: ARD_JJKsccE7 cell viability assay (AID 1918929; further: potency means the concentration at half of the fitted maximal effect)
Procedure, shortened: as §1

[6] = Quantitative High-Throughput drug screen in 47 multiple myeloma cell lines against the NCATS MIPE library collection: Karpas620_DSMZ cell viability assay (AID 1918959); further: nearly all actives have a fitted effect of over 30% in size; further: potency means the concentration at half of the fitted maximal effect
Procedure, shortened: (§2)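 qHTS of the MIPE 4.0 collection: 500 myeloma cells/well, 48 h drug exposure at 37C in 5% CO2, then CellTiter-Glo for 5 min at room temperature before luminescence reading.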

[7] = Quantitative High-Throughput drug screen in 47 multiple myeloma cell lines against the NCATS MIPE library collection: JIM1_ECACC cell viability assay (AID 1918964)
Procedure, shortened: as §1

[8] = Quantitative High-Throughput drug screen in 47 multiple myeloma cell lines against the NCATS MIPE library collection: INA6_PLB cell viability assay (AID 1918965; further: nearly all actives have a fitted effect of over 55% in size; further: potency means the concentration at half of the fitted maximal effect)
Procedure, shortened: (§3)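 Luminescent ATP measurement with CellTiter-Glo gives viability, scaled between DMSO-only wells (100%) and media-only wells (0%). Cells, 500 per well, faced library compounds for 48 hours at 37C.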

[9] = Quantitative High-Throughput drug screen in 47 multiple myeloma cell lines against the NCATS MIPE library collection: H1112_PLB cell viability assay (AID 1918967; further: nearly all actives have a fitted effect of over 30% in size; further: potency means the concentration at half of the fitted maximal effect)
Procedure, shortened: as §1

[10] = Quantitative High-Throughput drug screen in 47 multiple myeloma cell lines against the NCATS MIPE library collection: Karpas25_ECACC cell viability assay (AID 1918968; further: nearly all actives have a fitted effect of over 35% in size; further: potency means the concentration at half of the fitted maximal effect)
Procedure, shortened: as §1

[11] = Quantitative High-Throughput drug screen in 47 multiple myeloma cell lines against the NCATS MIPE library collection: KMS20_JCRB cell viability assay (AID 1918973); further: nearly all actives have a fitted effect of over 45% in size; further: potency means the concentration at half of the fitted maximal effect
Procedure, shortened: as §1

[12] = Quantitative High-Throughput drug screen in 47 multiple myeloma cell lines against the NCATS MIPE library collection: JJN3_DSMZ cell viability assay (AID 1918966; further: nearly all actives have a fitted effect of over 50% in size; further: potency means the concentration at half of the fitted maximal effect)
Procedure, shortened: as §1

[13] = Quantitative High-Throughput drug screen in 47 multiple myeloma cell lines against the NCATS MIPE library collection: KMS27_JCRB cell viability assay (AID 1918970); further: nearly all actives have a fitted effect of over 30% in size; further: potency means the concentration at half of the fitted maximal effect
Procedure, shortened: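 Myeloma cells (500 per well) were exposed to MIPE 4.0 compounds for 48 h at 37 °C, 5% CO2; viability was read as ATP luminescence with CellTiter-Glo, normalized to DMSO-only (100%) and media-only (0%) wells.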

[14] = Quantitative High-Throughput drug screen in 47 multiple myeloma cell lines against the NCATS MIPE library collection: KMS12BM_JCRB cell viability assay (AID 1918971); further: nearly all actives have a fitted effect of over 35% in size; further: potency means the concentration at half of the fitted maximal effect
Procedure, shortened: (§4)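 Inhibition of cell viability is measured here. Each line was plated at 500 cells per well, treated with MIPE 4.0 drugs, kept 48 hours at 37C, then assayed for ATP content by CellTiter-Glo luminescence.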

[15] = Quantitative High-Throughput drug screen in 47 multiple myeloma cell lines against the NCATS MIPE library collection: KMS21BM_JCRB cell viability assay (AID 1918974); further: potency means the concentration at half of the fitted maximal effect
Procedure, shortened: as §1

[16] = Quantitative High-Throughput drug screen in 47 multiple myeloma cell lines against the NCATS MIPE library collection: KMS12PE_JCRB cell viability assay (AID 1918972); further: nearly all actives have a fitted effect of over 30% in size; further: potency means the concentration at half of the fitted maximal effect; on viability: series mostly up to about 46 µM
Procedure, shortened: as §3

[17] = Quantitative High-Throughput drug screen in 47 multiple myeloma cell lines against the NCATS MIPE library collection: KMS26_JCRB cell viability assay (AID 1918975); further: nearly all actives have a fitted effect of over 45% in size; further: potency means the concentration at half of the fitted maximal effect
Procedure, shortened: as §4

[18] = Quantitative High-Throughput drug screen in 47 multiple myeloma cell lines against the NCATS MIPE library collection: MMM1_PLB cell viability assay (AID 1918976); details: MMM1 myeloma cells viability, CellTiter-Glo, 48 h; further: potency means the concentration at half of the fitted maximal effect; nearly all actives have a fitted effect of over 35% in size
Procedure, shortened: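 qHTS format: cells plated (500/well), pin-dosed with MIPE 4.0 compounds, kept 48 h at 37 °C. Readout was CellTiter-Glo luminescence, median RLU.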

[19] = Quantitative High-Throughput drug screen in 47 multiple myeloma cell lines against the NCATS MIPE library collection: Karpas417_ECACC cell viability assay (AID 1918961); further: potency means the concentration at half of the fitted maximal effect
Procedure, shortened: as §3

[20] = Quantitative High-Throughput drug screen in 47 multiple myeloma cell lines against the NCATS MIPE library collection: KHM11_PLB cell viability assay (AID 1918962); further: nearly all actives have a fitted effect of over 35% in size; further: potency means the concentration at half of the fitted maximal effect
Procedure, shortened: as §2

For `CC(C)c1cccc(C(C)C)c1O`, the Potency [1] was “inactive”, the Potency [2] was “inactive” and the Potency [3] was “inactive”. The Potency [4] was “inactive”, the Potency [5] was “inactive” and the Potency [6] was “inactive”. For the same molecule, the outcome [7] was “inactive”, the Potency [8] was “inactive” and the Potency [9] was “inactive”. The Potency [10] was “inactive” and the Potency [11] was “inactive”.

In the case of `C[C@]12CC[C@@H]3c4ccc(OC(=O)N(CCCl)CCCl)cc4CC[C@H]3[C@@H]1CC[C@@H]2OP(=O)(O)O`, the Potency [1] was “inactive”, the Potency [2] was “inactive” and the Potency [3] was “inactive”. For the same molecule, the Potency [4] was “inactive”, the Potency [5] was “inactive” and the Potency [6] was “inactive”. The outcome [7] was “inactive”, the Potency [12] was “inactive” and the Potency [9] was “inactive”. For the same molecule, the Potency [10] was “inactive”, the Potency [13] was “inactive” and the Potency [14] was “inactive”. The Potency [15] was “inactive”.

In the case of `CC(NC(C)(C)C)C(=O)c1cccc(Cl)c1` (stereo not drawn), the Potency [2] was “inactive”, the Potency [3] was “inactive” and the Potency [4] was 13.2 µM (active). The Potency [6] was “inactive”, the Potency [8] was “inactive” and the Potency [12] was “inactive”. The Potency [10] was 3.72 µM (active), the Potency [13] was “inactive” and the Potency [16] was “inactive”. The Potency [17] was “inactive”.

With `CCC1(c2ccc(N)cc2)CCC(=O)NC1=O` (stereo not drawn) the Potency [1] was “inactive”, the Potency [2] was “inactive” and the Potency [3] was “inactive”. The Potency [4] was “inactive”, the Potency [5] was “inactive” and the Potency [6] was “inactive”. For the same molecule, the Potency [8] was “inactive”, the Potency [9] was “inactive” and the Potency [10] was “inactive”. For the same molecule, the Potency [13] was “inactive”, the Potency [16] was “inactive” and the Potency [17] was “inactive”. The Potency [18] was 0.743 µM (active).

In the case of `C[C@](O)(CS(=O)(=O)c1ccc(F)cc1)C(=O)Nc1ccc(C#N)c(C(F)(F)F)c1`, the Potency [1] was 0.372 µM (active), the Potency [2] was 372 nM (active) and the Potency [3] was 662 nM (active). For the same molecule, the Potency [4] was 18.7 µM (active), the Potency [5] was 1.05 µM (active) and the Potency [19] was 935 nM (active). The Potency [20] was 833 nM (active), the Potency [8] was 1.18 µM (active) and the Potency [12] was 4.69 µM (active). For the same molecule, the Potency [9] was 0.662 µM (active), the Potency [10] was 0.418 µM (active) and the Potency [13] was “inactive”. The Potency [14] was 26.4 µM (active), the Potency [11] was 833 nM (active) and the Potency [15] was 6.62 µM (active). For the same molecule, the Potency [17] was 4.69 µM (active).

With `COc1cc(OC)c(OC)cc1C=O` the Potency [1] was “inactive”, the Potency [2] was “inactive” and the Potency [3] was “inactive”. The Potency [4] was “inactive”, the Potency [5] was “inactive” and the Potency [6] was “inactive”. For the same molecule, the outcome [7] was “inactive”, the Potency [8] was “inactive” and the Potency [9] was “inactive”. For the same molecule, the Potency [10] was “inactive”, the Potency [13] was 0.0047 µM (active) and the Potency [16] was “inactive”. For the same molecule, the Potency [11] was “inactive”, the Potency [15] was “inactive” and the Potency [17] was “inactive”.

For `O=P1(N(CCCl)CCCl)NCCCO1` (stereo not drawn), the Potency [1] was 14.8 µM (active), the Potency [5] was “inactive” and the Potency [6] was 18.7 µM (active). For the same molecule, the Potency [19] was “inactive”, the Potency [20] was “inactive” and the Potency [9] was “inactive”. The Potency [13] was 20.9 µM (active), the Potency [16] was 8.33 µM (active) and the Potency [15] was 14.8 µM (active). For the same molecule, the Potency [18] was 2.35 µM (active).

In the case of `CC(C)C[C@H](CN)CC(=O)O`, the Potency [1] was “inactive”, the Potency [2] was “inactive” and the Potency [3] was “inactive”. For the same molecule, the Potency [4] was “inactive”, the Potency [5] was “inactive” and the Potency [6] was “inactive”. The Potency [19] was “inactive”, the Potency [20] was “inactive” and the outcome [7] was “inactive”. The Potency [8] was “inactive”, the Potency [9] was “inactive” and the Potency [10] was “inactive”. For the same molecule, the Potency [13] was “inactive”, the Potency [14] was 9.35 µM (active) and the Potency [16] was “inactive”. The Potency [17] was “inactive” and the Potency [18] was 11.8 µM (active).

In the case of `CN1C(=O)COc2c(C(=O)NC3CN4CCC3CC4)cc(Cl)cc21` (stereo not drawn), the Potency [1] was “inactive”, the Potency [2] was “inactive” and the Potency [6] was “inactive”. The Potency [20] was “inactive”, the Potency [9] was “inactive” and the Potency [10] was “inactive”. The Potency [14] was “inactive”, the Potency [16] was “inactive” and the Potency [17] was “inactive”.

In the case of `CN1C(=O)CCS(=O)(=O)C1c1ccc(Cl)cc1` (stereo not drawn), the Potency [3] was “inactive”, the Potency [5] was “inactive” and the Potency [6] was “inactive”. The outcome [7] was “inactive”, the Potency [8] was “inactive” and the Potency [12] was “inactive”. For the same molecule, the Potency [9] was 16.6 µM (active), the Potency [13] was “inactive” and the Potency [14] was “inactive”. The Potency [16] was “inactive”, the Potency [11] was “inactive” and the Potency [17] was “inactive”.

In the case of `C[C@]12CCC(=O)C=C1CC[C@@H]1[C@H]3CC[C@](C)(O)[C@@]3(C)CC[C@@H]12`, the outcome [7] was “inactive”, the Potency [9] was “inactive” and the Potency [14] was 34 µM (active). The Potency [16] was 15.2 µM (active).

In the case of `C[C@]12CC[C@H]3[C@@H](CC[C@@]45O[C@H]4C(O)=C(C#N)C[C@]35C)[C@H]1CC[C@H]2O`, the Potency [2] was “inactive”, the Potency [3] was “inactive” and the Potency [4] was “inactive”. For the same molecule, the Potency [6] was “inactive”, the Potency [19] was “inactive” and the outcome [7] was “inactive”. The Potency [12] was 18.7 µM (active), the Potency [10] was “inactive” and the Potency [14] was “inactive”. The Potency [11] was “inactive”.

With `O=C(O)CCCc1ccc(N(CCCl)CCCl)cc1` the Potency [2] was “inactive”, the Potency [3] was “inactive” and the Potency [5] was “inactive”. The Potency [6] was “inactive”, the Potency [8] was 18.7 µM (active) and the Potency [9] was “inactive”. For the same molecule, the Potency [16] was “inactive” and the Potency [15] was “inactive”.

— PubChem BioAssay (NCATS)
